Source: PubChem BioAssay (National Center for Advancing Translational Sciences (NCATS))
This is a sample that favours compounds with a hit; in the whole collection about 11% have one here.
ALOX12 inhib = qHTS Assay for Inhibitors of 12-hLO (12-human lipoxygenase); purified 12-hLO, xylenol orange hydroperoxide absorbance; Potency, µM (top dose mostly 57.1 µM), for the others: at the top dose activity change, negative = inhibition, most hits filed as inhibitors; 0.12% of 150,000 active; Polyunsaturated fatty acid lipoxygenase ALOX12 (Homo sapiens), P18054; further: potency means the concentration at half of the fitted maximal effect; nearly all actives have a fitted effect of over 55% in size
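Purified human 12hLO (150 nM), preincubated 15 min with compound, then 40 uM arachidonic acid for 30 min, room temperature, Hepes pH 7.0 with 0.01% Triton X-100. Hydroperoxide detected by ferrous iron/xylenol orange; 573/405 nm absorbance ratio gives reaction progress.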
PNC inhibitor = High Content Assay for Compounds that inhibit the Assembly of the Perinucleolar Compartment; PC3M PTB-GFP, PNC prevalence imaging, 16 h; stronger effect = lower value; activity change (PNC), negative = inhibition, % at 10 µM; 3.1% of 140,000 active; AID 2417, 2010;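 active means readout at or below -70, meaning at least 70% loss of cells showing the perinucleolar compartment, a nuclear body marking cancer cells; inconclusive means readout between -30 and a set limit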;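 further: plate controls were DMSO wells for no effect and camptothecin positive control wells for full effect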
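Compounds are pinned in duplicate onto adhered PC3M cells stably expressing GFP-tagged PTB and incubated 16 h at 37 C. Cells are then fixed, nuclei stained with Hoechst, and PNC-positive cells counted.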
ALDH1A1 inh = qHTS Assay for Inhibitors of Aldehyde Dehydrogenase 1 (ALDH1A1); Aldehyde dehydrogenase 1A1 (Homo sapiens), P00352; Purified ALDH1A1, NADH fluorescence, propionaldehyde substrate; Potency, µM (titrated, usually from 75.3 µM), inactives show at the highest dose activity, negative = inhibition, most hits filed as inhibitors; 7.3% of 220,000 active; AID 1030, 2008; active means well fitted inhibition curve with a large enough effect, not every such curve was filed as active; inconclusive means small, poorly fitted or top-dose-only effect, or another doubt; inactive means no such curve, though single readings can be large or run the other way;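 further: potency means the concentration at half of the fitted maximal effect; plate controls were no enzyme wells and a reference inhibitor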
HPGD inh = qHTS Assay for Inhibitors of HPGD (15-Hydroxyprostaglandin Dehydrogenase). Potency, µM, inactives show top-dose activity change, negative = inhibition, actives largely listed as inhibitors. 15-hydroxyprostaglandin dehydrogenase [NAD(+)] (Homo sapiens), P15428. purified HPGD, NADH fluorescence kinetic, PGE2 substrate. 4.3% of 150,000 active. AID 894, 2007; active means well fitted inhibition curve with a large enough effect, not every such curve was filed as active; inconclusive means small, poorly fitted or top-dose-only effect, or another doubt; inactive means no such curve, though single readings can be large or run the other way; further: potency means the concentration at half of the fitted maximal effect
Target sequence (P15428 whole entry, looked up): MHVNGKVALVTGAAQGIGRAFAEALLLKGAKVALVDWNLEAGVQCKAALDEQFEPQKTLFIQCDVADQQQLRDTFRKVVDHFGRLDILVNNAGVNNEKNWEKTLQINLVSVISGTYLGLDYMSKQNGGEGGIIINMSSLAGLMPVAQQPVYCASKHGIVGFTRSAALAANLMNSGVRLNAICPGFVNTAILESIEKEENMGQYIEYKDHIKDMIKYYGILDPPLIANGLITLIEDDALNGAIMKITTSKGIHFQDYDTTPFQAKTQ
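NADH formation kinetics: reaction with 30 uM PGE2 and 1 mM NAD+ (final), 20 nM enzyme, Tris-HCl pH 8 with Tween 20, after 15 min compound preincubation at room temperature. Fluorescence change, last versus first of five reads.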
IMPase Li cell = qHTS Assay for Identifying the Cell-Membrane Permeable IMPase Inhibitors: Potentiation with Lithium | CHO-M1 cells, IP1 TR-FRET (IP-One), carbachol + lithium | Potency, µM (highest dose often 59.4 µM), inactives show at the top dose activity, negative = IMPase inhibition, hits mostly inhibitors | 0.35% of 210,000 active | AID 1457, 2008;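 further: IP1 builds up when IMPase is blocked and the TR-FRET signal falls; potency means the concentration at half of the fitted maximal effect; plate controls were basal vehicle for no effect and high inhibitor control for full effect; nearly all actives have a fitted effect of over 50% in size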
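Lithium-sensitised IP1 accumulation assay; M1-expressing CHO cells treated 30 min at 37C with compound. Competitive antibody detection by time-resolved FRET followed a 10 min room-temperature lysis step.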
IMPase cell inh = qHTS Assay for Identifying the Cell-Membrane Permeable IMPase Inhibitors; CHO-M1 cells, IP1 accumulation, HTRF TR-FRET ratio; inhibition (IP1 accumulation), % at 46.1 µM; 120,000 tested, under 10 active; active means well fitted curve in the direction sought with a large enough effect in the signal ratio, not every such curve was filed as active; inconclusive means small, poorly fitted or top-dose-only effect, or a change in a side signal; inactive means no such curve, though single readings can be large or run the other way; the % refers to the signal ratio;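 further: cells stimulated with carbachol in lithium chloride buffer; plate controls were DMSO basal wells for no effect and reference inhibitor wells for full effect; higher means more IMPase inhibition seen as more IP1 and lower FRET ratio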
Target sequence (P97697 whole entry, looked up): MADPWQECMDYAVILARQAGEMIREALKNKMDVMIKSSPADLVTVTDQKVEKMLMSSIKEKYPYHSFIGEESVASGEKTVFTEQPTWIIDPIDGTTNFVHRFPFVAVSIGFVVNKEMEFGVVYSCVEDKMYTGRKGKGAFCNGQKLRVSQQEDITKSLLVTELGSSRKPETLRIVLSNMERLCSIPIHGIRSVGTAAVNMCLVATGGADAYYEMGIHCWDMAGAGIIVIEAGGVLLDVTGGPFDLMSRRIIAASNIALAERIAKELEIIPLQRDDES
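Cellular IMPase inhibition is scored as a rise in cytosolic IP1, detected by competitive TR-FRET between d2-labelled IP1 and a europium anti-IP1 antibody. M1-expressing CHO cells were stimulated with carbachol for 30 min at 37C, with lithium (50 mM LiCl) present in the buffer.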
Active calls of the source: *; ? = inconclusive; · = no result shown; [ ] = dose if it differs, or a comment. Unless noted, the call rests on the fitted dose curve; in most records, active means well fitted curve in the direction sought with a large enough effect; inconclusive means small, poorly fitted or top-dose-only effect, or another doubt; inactive means no such curve, though single readings can be large; an effect the other way counts as inactive or inconclusive. Unless noted, on the % scale 0 is the no-effect control and ±100 the full control effect.

SMILES	ALOX12 inhib	PNC inhibitor	ALDH1A1 inh	HPGD inh	IMPase Li cell	IMPase cell inh
COC(=O)c1ccc(CSc2nc3ccccc3c(=O)n2-c2ccccc2)o1	-14%	14	25µM*	-18%	17%[38.3 µM]	12
CCOc1ccccc1NC(=O)CN(Cc1ccccc1)S(C)(=O)=O	2%	-94*	3%	-3%	24%[38.3 µM]	-1[1.84 µM]
Cc1cccc(/C=N/n2c(-c3cc(-c4ccccc4)n[nH]3)n[nH]c2=S)c1	-7%	-11	-7%	5µM*	-3%	·
CCN(CC)c1ccc(/C=N/NS(=O)(=O)c2ccc(CNC(C)=O)cc2)cc1	-5%	3	?	-11%	8%	·
CC(C)(C)CC(C)(C)c1ccc(O)c(Cc2ccc(Cl)cc2Cl)c1	-4%	·	-4%	-21%	10%	·
CCOC(=O)N1CCN(CCC(=O)c2ccc(Cl)cc2)CC1	-3%	2	0.089µM*	25µM*	25%[38.3 µM]	9
CCCCC[C@H](O)/C=C/C1=C(C/C=C\CCCC(=O)O)C(=O)CC1	4%	·	-9%	-5%	4%	·
COc1ccc(C(=O)NC(=S)Nc2ccc(N3CCCC3)cc2)cc1	·	·	10µM*	·	9%	·
NCCC[C@@H](CC(=O)N[C@@H]1CCNC[C@H]1C(=O)N[C@H](CC(=O)N[C@@H](CCC(=O)O)CC(=O)O)Cc1ccccc1)NC(=O)C[C@H](Cc1ccccc1)NC(=O)[C@@H]1CNCC[C@H]1N	3%	·	5%	-6%	5%	·
CC1=C(C(=O)Nc2ccccc2)C(c2cccc([N+](=O)[O-])c2)Nc2nc3ccccc3n21 (centres undefined)	-7%	?	34%	-2%	30%[38.3 µM]	1
CCCCn1c(=S)[nH]c2c(oc3ccc(Cl)cc32)c1=O	-5%	48	?	-7%	10µM*	-23
O=C(O)C(=O)/C(=C\c1ccccc1)c1ccc2ccccc2n1	1%	-14	?	?	13%[38.3 µM]	-3
CN(C)c1ncnc2ccc(-c3cccnc3)cc12	·	·	-3%	·	7%	·
O=C1COc2ccc(N3C(=O)c4ccccc4C3=O)cc2N1	·	·	-14%	·	6%	·
O=c1oc2cc(Oc3ccc(C(F)(F)F)cc3[N+](=O)[O-])ccc2c2c1CCC2	1%	25	16µM*	?	13%	-5
CCCCc1nc2c(c3c1C[C@H](C)OC3)CN(C(=O)C1CCCCC1)CC2	2%[11.4 µM]	·	13%[13.5 µM]	0%	5%	·
COc1ccc(C(C)=O)cc1CSc1nnc(-c2ccncc2)n1C	·	·	0%	·	-6%	·
COc1ccc(/C=N/NC(=O)CCN2CCN(c3ccccc3)CC2)c(OC)c1OC	0%	-25	4%	0%	5%	-1
CC(=O)c1nnn(-c2c(F)cccc2F)c1C	·	·	7%	·	·	·
Cc1sc2ncnc(SCC(=O)N3CCCC3=O)c2c1C	-3%	-97*	0.1µM*	25µM*	-24%[38.3 µM]	-1
Cc1oc2cc(OC(=O)c3ccco3)ccc2c(=O)c1-c1nc2ccccc2n1C	2%	-93*	?	-25%	-2%	·
CCn1cc(C(=O)N(CCC(C)C)c2c(N)n(Cc3ccccc3)c(=O)[nH]c2=O)c(=O)c2ccc(C)nc21	·	·	4%	·	7%	·
O=C(Nc1ccccc1)N1CCCC2(CCN(C(=O)c3cc(C(F)(F)F)cc(C(F)(F)F)c3)CC2)C1	5%	·	5%	-9%	4%	·
Cc1cc(C)nc(SCC(=O)N/N=C/c2cc(C)n(-c3ccccc3C)c2C)n1	-2%	8	10µM*	-14%	8%	·
Cc1ccc(NC(=O)COC(=O)C2CC2(Cl)Cl)cc1C (centres undefined)	·	·	20µM*	·	10%	·
SMILES	ALOX12 inhib	PNC inhibitor	ALDH1A1 inh	HPGD inh	IMPase Li cell	IMPase cell inh
C=CCN1C(=O)/C(=C/c2ccc(OC)cc2)S/C1=N/c1nccs1	-4%	12	?	-8%	10%	-5
CN(C)c1ccc(-c2nc3ccccn3c2/N=C/c2ccc(Br)cc2)cc1	-13%	-112*	?	-28%	30%	·
Cc1nn(C(=O)c2nn(C)cc2[N+](=O)[O-])c(C)c1Cl	·	·	-3%	·	2%	·
COCCOC(=O)c1c(NC(=O)CN2CCc3ccccc32)sc(C(N)=O)c1C	·	·	14µM*	·	·	·
Cc1ccc2cc(C(c3nnnn3Cc3ccccc3)N3CCc4ccccc43)c(=O)[nH]c2c1 (centres undefined)	-17%	1	18µM*	-4%	36%[38.3 µM]	7
O=C(COC(=O)c1ccccc1NC(=O)c1ccccc1)c1ccc([N+](=O)[O-])cc1	-2%	3	8.9µM*	-13%	5%	11
Cc1nn(-c2ccccc2)c(OC(=O)c2cccc(Br)c2)c1S(=O)(=O)c1ccccc1	·	·	·	·	·	12
Cc1cccc(NC(=S)NCc2cccs2)c1	·	·	-2%	·	-1%	·
C[C@H](CC(=O)O)C(C(=O)O)C(=O)O	0%[11.4 µM]	·	-3%[13.5 µM]	0%	-10%	·
c1ccc2c(c1)CCN(c1nc3cc4c(cc3s1)OCO4)C2	8%	?	25µM*	32µM*	37%[38.3 µM]	-2
